# Screens (PubChem BioAssay)
# Sampled rows, rich in hits. Any-hit rate of the full collection: about 2.4%.
# D2 PAM-1: positive allosteric modulators of human D2 dopamine receptor | DiscoveRx D2 beta-arrestin cells, luminescence, 90 min; 100% = 57 uM dopamine signal | potentiation, % (concentration not given with the values) | hit rate 0.23% among 360,000 | AID 624464; in the data active = potentiation above about 50%
# Target sequence (P14416 whole entry, looked up): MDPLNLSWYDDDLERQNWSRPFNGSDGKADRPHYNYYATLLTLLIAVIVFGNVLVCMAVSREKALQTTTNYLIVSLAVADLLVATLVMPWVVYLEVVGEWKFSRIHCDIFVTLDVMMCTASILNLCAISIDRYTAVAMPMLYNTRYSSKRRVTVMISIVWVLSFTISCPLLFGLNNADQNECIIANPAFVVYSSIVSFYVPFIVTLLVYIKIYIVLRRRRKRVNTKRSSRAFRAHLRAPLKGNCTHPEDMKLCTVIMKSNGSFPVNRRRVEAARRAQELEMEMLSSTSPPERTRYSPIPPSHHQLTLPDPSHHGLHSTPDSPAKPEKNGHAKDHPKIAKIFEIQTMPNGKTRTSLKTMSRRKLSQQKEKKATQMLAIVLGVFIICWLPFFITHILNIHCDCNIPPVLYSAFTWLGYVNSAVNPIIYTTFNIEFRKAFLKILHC
#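 PathHunter beta-arrestin assay in DiscoveRx D2 cells. Compounds were added with an EC20 of dopamine (50 nM final) for 90 min at 37 deg C. Luminescence was read 1 h after detection reagent, with 57 uM dopamine as the EC100 control.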
# D2 ag-1: human D2 receptor agonism in beta-arrestin assay | DiscoveRx PathHunter D2 beta-arrestin, luminescence, 90 min; 100% = 57 uM dopamine signal | P14416 | activation, % (no concentration beside the values) | hit rate 0.084% among 360,000; in the data active = activation above about 40%
#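 DiscoveRx PathHunter D2 beta-arrestin cells (2,100/well) attached overnight, then compound-stimulated 90 min at 37 C in HBSS/10 mM HEPES/0.1% Tween-20 buffer; beta-galactosidase complementation read by luminescence after 1 h at ambient temperature. Dopamine 57 uM final (EC100) as control.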
# D2 ag-2: D2 dopamine receptor (human) agonism | hit rate 0.53% among 340,000 | P14416 | activation, % at 2 µM | HEK293 T-REx D2 cells, calcium flux agonist mode | AID 485358;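 active = activation over 3 SD above normal in the single-dose calcium agonist read, cut at about 30% in these data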; also: 0% is about no effect
#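 Tetracycline-induced HEK293 T-REx cells with force-coupled D2 receptor, plated overnight at 30 C, loaded with no-wash calcium dye. After a 10 s baseline, compound was pin-added and calcium flux read kinetically for 180 s; calcium rises flagged agonists.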
# D2 antagonist: antagonists of human D2 dopamine receptor; inhibition, % at 10 µM; hit rate 2% among 340,000; HEK293 TREx D2 cells, calcium flux, dopamine EC80; AID 485344; P14416; in the data active = inhibition above about 30%; inactive = below that, where a call was filed; also: 0% is about no effect
#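 In this primary screen, negative modulation is detected by tracking calcium flux after an EC80 dopamine challenge in inducible HEK293 T-REx D2 cells preexposed to test compound for 180 s.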
# D2 PAM-2: positive allosteric modulators of human D2 dopamine receptor. P14416. HEK293 T-REx D2, calcium flux, EC20 dopamine potentiation. potentiation, % at 10 µM. hit rate 0.34% among 340,000;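 active = potentiation over 3 SD above the plate norm, cut at about 30% in these data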; also: 0% is about no effect
#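 Calcium flux readout, no-wash dye, 1 read/s. Inducible HEK293 Trex D2 line, overnight 30 C. Compound alone 180 s (agonist flags), then EC20 dopamine, another 180 s to score potentiation.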
# * hit, by the source's call; . = no result given; ! = a repeat was not active.
SMILES,D2 PAM-1,D2 ag-1,D2 ag-2,D2 antagonist,D2 PAM-2
O=C(NNC1=Nc2ccccc2SC1)c1cccc([N+](=O)[O-])c1,-14,-3,0,71*,-25
CC1CCCCC1NC(=O)Cn1cccc1C(=O)c1ccccc1 (configuration not stated),-9,-5,0,-10,35*
CCOc1ccc(-c2nnc(NC(=O)Cc3ccc(OC)cc3)o2)cc1,-7,-4,0,35*,-8
CC(=O)Nc1ccc(NC(=O)CSc2ccccn2)cc1,-10,-1,-1,1,5
CCN(CC)c1ccc(/C=C(/C#N)C(=O)NCc2ccccc2)o1,-36,-3,43*,10,-16
CCCCC(=O)Nc1cccc(-c2nc3ccccc3s2)c1,.,.,.,.,7
Cn1cccc1CNC(=O)Nc1ccccc1,8,-1,1,-6,1
COc1ccccc1CNCC(=O)Nc1ccc(N2CCOCC2)cc1,-4,-1,33*,3,-14
CCOC(=O)c1cc(-c2ccccc2)n[nH]1,2,-1,-1,-15,-1
COc1ccc(NC(=O)C2CCCN2S(=O)(=O)c2ccc(F)cc2)cc1 (configuration not stated),-7,-1,1,30*,-3
CCOC(=O)c1ccc(NC(=O)CN2C(=O)NC3(CCCCCCC3)C2=O)cc1,1,2,0,38*,14
CC(C)(C)c1ccc(C(=O)N2CCN(Cc3ccccc3)CC2)cc1,-47,-2,17,19,-13
COc1ccccc1OCCCn1c(=O)oc2ccccc21,-5,-10,0,34*,-11
COc1ccc(C(=O)COc2nc(C)cc(C)c2C#N)cc1,-4,-4,0,35*,0
Cc1cccc(C(=O)N2CCCC(N3CCN(c4cccc(Cl)c4)CC3)C2)n1 (configuration not stated),-20,1,0,4,3
Cn1c(=O)[nH]c(=O)c2c1nc(N1CCCCCC1)n2CCN1CCCCCC1,-38,-1,1,40*,-14
CCCCNC(=O)c1cc(-c2ccc(OC)cc2)nc2n[nH]c(-c3cccc([N+](=O)[O-])c3)c12,.,.,0,.,-3
Cc1cc2c(n1-c1ccc(C(=O)NCC(C)c3ccccc3)cc1)CCCC2 (configuration not stated),.,.,1,.,4
O=C(NNc1nc2cc3c(cc2s1)OCO3)c1cccc(F)c1,0,4,0,40*,-13
Clc1ccc(OCCNCCc2ccccc2)cc1,-6,0,3,54*,-22
CCOc1ccc(CCNC(=O)c2cc3c(=O)n(C)c4ccccc4c3n2C)cc1OCC,.,.,2,.,-13
O=C(COC(=O)c1ccc(F)cc1F)NCCNC(=O)COC(=O)c1ccc(F)cc1F,-9,-2,0,0,0
CCc1ccccc1N(C)C(=O)c1cn(CC(C)C)c(=O)c2cc(OC)c(OC)cc12,.,.,-1,.,-5
CC1=C(c2ccc(C(C)C)cc2)S(=O)(=O)NC1=NCCCN1CCN(c2ccccc2F)CC1,.,.,2,.,8
COc1ccccc1N1CCN(CCN(C(=O)C2CCCCC2)c2ccccn2)CC1,-37,-3,0,70*,-19
SMILES,D2 PAM-1,D2 ag-1,D2 ag-2,D2 antagonist,D2 PAM-2
Cn1c(=O)c2sccc2n2c(CCCC(=O)NCc3cccnc3)nnc12,-5,-5,0,7,12
COc1ccc(CNC(=O)CSc2nc(-c3ccc(OC)c(OC)c3)cc(C(F)(F)F)n2)cc1,.,.,0,.,8
COc1ccc(NC(=O)C(c2ccc(OC)cc2)N(C)C(=O)CNC(C)=O)cc1 (configuration not stated),-9,-1,0,38*,-4
O=[N+]([O-])c1ccc(S(=O)(=O)NCCN2CCOCC2)cc1,5,3,0,5,49*
Cc1cc(/C(N)=N/OC(=O)c2ccc(Cl)cc2)no1,-4,2,-1,-7,-7
c1ccc(-c2ccccc2OCCCN2CCOCC2)cc1,-15,-1,0,10,13
NC(=O)c1ccc(N=Cc2c(O)ccc3ccccc23)cc1,0,-2,.,.,.
CC(NC(=O)c1cc(S(=O)(=O)N(C)C)ccc1Cl)C1CC2CCC1C2 (configuration not stated),-1,0,0,35*,-5
COc1cc(CNc2ccc3[nH]c(=O)[nH]c3c2)cc(Br)c1OCc1ccccc1F,-2,11,1,-5,44*!
CC(C)CCN(Cc1ccco1)C(=O)c1cc2c(Cl)nc3ccccc3c2s1,.,.,1,.,-4
Nc1c2c(nc3ccc(Br)cc13)N(C1CCCCC1)CC2,.,.,0,74*,-21
COc1ccc(OC)c(CCNC(=O)c2cc3cccc4c3n2CC(C)S4)c1 (configuration not stated),.,.,0,.,-1
CC(NC(=O)Cn1cnnn1)c1cccc(C(F)(F)F)c1 (configuration not stated),-4,1,-2,-18,38*
Cc1ccc(SCC(=O)Nc2cccc(S(=O)(=O)N3CCOCC3)c2)cc1C,-4,-2,0,35*,8
CCc1cccc(NCc2ccccc2-c2nnc(-c3ccccc3Cl)o2)c1,.,.,1,.,-3
CC(=O)c1ccc(NC(=O)C2=CC(c3ccc(C)cc3)=NS(=O)(=O)N2C)cc1,.,.,1,.,7
CC1CCC(NC(=O)c2ccc(-n3cncn3)c([N+](=O)[O-])c2)CC1 (configuration not stated),27,-4,1,36*,-7
Oc1ccccc1N1CCN(c2ncnc3scc(-c4ccc(F)cc4)c23)CC1,2,2,.,.,.
O=C(NCC(Cl)c1ccc2ccccc2c1)c1c(F)cccc1F (configuration not stated),-13,2,0,69*,0
CNCCOc1ccccc1-c1ccccc1,-33,3,1,45*,-22
Cn1c(CN2CCCCC2)nc2cc(NS(=O)(=O)c3ccc(Cl)cc3)ccc21,-22,-4,1,73*,-18
COc1ccc(S(=O)(=O)Nc2ccc3c(c2)n(C)c(=O)n3C)cc1F,-4,4,-1,-3,0
CCCOc1ccc(NC(=O)c2c(-c3ccccc3)noc2C)cc1,1,-6,0,1,-7
Cc1cc(-c2ccc(S(=O)(=O)Nc3cc(Cl)ccc3C)s2)on1,.,.,.,.,-4
O=C(NCC(c1cccs1)S(=O)(=O)c1cccs1)c1cccc(F)c1 (configuration not stated),.,.,0,.,20
